“And” between values parts separate entries of the source, which are not always exact repeats. Equal entries are not always repeated. Inconclusive results are not listed. The source made the active and inactive calls. No rule for the calls is given here.

A short description of the assay: dose response, V. cholerae BH1651, dry powder (AID 651847). Conditions: V. cholerae BH1651 luxOD47E, luciferase light induction, 6 h; at 80 µM (top of the series) unless noted.
`CCC(CC)NC(=O)Cc1ccc(-c2ccccc2)cc1`: the activation (light induction) is -16.7% (inactive).
The figure for `O=C(Cc1ccc(-c2ccccc2)cc1)NC1CCOCC1` is -12.5% (inactive).
Turning to `CCn1nnnc1NCc1cccc(N2CCCC2)c1`, the activation (light induction) is -33.3% (inactive).
Consider `O=C(Cc1cccc(F)c1)NC1CCCC1`, for which the activation (light induction) was 0% (inactive).
In the case of `CCn1nnnc1NCc1ccc(N2CCCC2)cc1`, the activation (light induction) is -12.5% (inactive).
On to `CCn1nnnc1CCc1ccc(N2CCCC2)cc1`, for which the activation (light induction) was -12.5% (inactive).
Take `O=C(Cc1ccccc1C(F)(F)F)NC1CCCC1`: the activation (light induction) was 0% (inactive).
In the case of `CCn1nnnc1NCc1ccc(N2CCCCC2)cc1`, the activation (light induction) is 0% [at 28.5 µM] (inactive).
With `CCc1ccccc1NCc1ccc(N2CCCC2)cc1`, the activation (light induction) is -16.7% (inactive).
With `CCn1nnc(NCc2ccc(C)cc2)n1`, the activation (light induction) is 16.7% (inactive).
Consider `c1ccc(-n2nnnc2NCc2ccc(N3CCCC3)cc2)cc1`, for which the activation (light induction) is 37.5% (inactive).
On to `CCn1nnnc1NCc1ccccc1N1CCCC1`, for which the activation (light induction) was 0% (inactive).
`CC(C)c1ccc(CNc2nnnn2C)cc1`: the activation (light induction) is 37.5% (inactive).
As for `CCn1nnnc1NCc1cccc(OC)c1`, the activation (light induction) is -25% (inactive).
As for `CCn1nccc1/N=C/c1ccc(N2CCCC2)cc1`, the activation (light induction) was 0% (inactive).
For `O=C(Cc1ccc(-c2ccccc2)cc1)NC1CCCCC1`, the activation (light induction) was -12.5% (inactive).
The value for `O=C(Cc1ccc(-c2ccccc2)cc1)NC1CC1` was 25% (active); that for `O=C(NCc1ccc(-c2ccccc2)cc1)C1CCCC1` was 12.5% (inactive); that for `CCn1nnnc1NCc1ccc(C(C)C)cc1` was -4.17% (inactive) and 0% (inactive).
Regarding `O=C(Cc1ccc(-c2ccccc2)cc1)NC1CCC1`, the activation (light induction) is 0% (inactive).

Values taken from PubChem BioAssay AID651847 (Broad Institute, 2012).
